Measurements reported in PubChem BioAssay (NCI).
The panel holds about 83,000 compounds, 20% with a hit somewhere; the sample as a whole holds those more often.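 Growth was measured after 48 h exposure to one concentration of compound in 96-well plates. Values under 10 count as active.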 Active and inactive are the calls of the source.

Each molecule was assayed on MDA-MB-468 breast (assay: NCI-60 one-dose screen, 48 h (100 = growth as untreated, 0 = no growth, -100 = all killed)). Conditions: 10 µM unless noted.
`COc1ccc2nc3cc(Cl)ccc3c(NCCNc3c4ccc(Cl)cc4nc4ccc(OC)cc34)c2c1` was tested, and the growth was -69.8% (active). For `Cc1[nH]n(C(=O)c2ccncc2)c(=O)c1N=Nc1ccc(O)c(C(=O)O)c1`, the growth was 105% (inactive). For `O=C(CSc1nccc(Nc2ccc(S(=O)(=O)Nc3nccs3)cc2)n1)c1ccc(C(F)(F)F)cc1`, the growth was 97% (inactive). In the case of `O=C(Nc1ccccc1C(=O)N/N=C(\c1ccccc1)c1ccccn1)c1ccccc1`, the growth is reported as -19.4% (active). For `C=CC(=O)N1CC2(CCC(n3nc(-c4ccc(Oc5ccccc5)cc4)c4c(N)ncnc43)CC2)C1`, the growth was -58.1% (active). `COc1ccc2c(c1)C(C)Cc1c(Cl)ncnc1N2C` (stereo not given) was tested, and the growth was -47.7% (active). `O=CN1CCCCC1` was tested, and the growth was 95.6% (inactive). For `O=C1c2cccc3c(-c4ccc5c(c4)ncn5C4CCCCC4)ccc(c23)C(=O)N1CCO`, the growth was 78.9% (inactive). `CCCCOc1nc2ccc(OC)cc2cc1-c1cc(-c2ccc(Cl)cc2)nc(-c2ccc(Cl)cc2)c1` was tested, and the growth was 95.2% (inactive). For `CCCCCC(/C=N\NC(=S)N/N=C/C(=C/c1ccccc1)CCCCC)=C\c1ccccc1`, the growth was 47.4% (inactive). In the case of `COc1ccccc1/C=C/C(=O)Nc1ccc(F)cc1`, the growth is reported as 105% (inactive). With `COC(=O)c1ccc(=O)oc1` the growth was 105% (inactive). `C=C1C[C@H](O)[C@H](Br)C(C)(C)[C@@]12CCC(C)=C(Cl)C2` was tested, and the growth was -28.3% (active). In the case of `Cn1ccnc1C(=O)/C=C/c1ccc(CNC(=O)c2ccc(F)cc2)cc1`, the growth is reported as -29.1% (active). In the case of `Cc1cc(-c2ccc(Cl)cc2)n(Cc2nnc(SCC(=O)Nc3ccc(S(N)(=O)=O)cc3)n2-c2ccc([N+](=O)[O-])cc2)n1`, the growth is reported as 78.6% (inactive).
